From PubChem BioAssay
Shown are actives, neighbours in structure and some others; about 1.9% of the full set was active somewhere.
zVAD death inh – L929 zVAD cell death inhibition | viability rescue, % at 10 µM | L929 zVAD necroptosis rescue, ATP luminescence, 24 h; with zVAD 60 µM | hit rate 0.38% among 220,000;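 active = activation, scaled between plate controls, above about 75%, limit read from the data; inactive = activation under that limit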;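 also: 0% = zVAD with DMSO and 100% = DMSO alone without zVAD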
Hsp70 activator – Hsp70 transcriptional activation, primary screen; activation, % at 10 µM; HeLa Hsp70 promoter luciferase reporter, luminescence; scaled: vehicle 0, proteasome-inhibitor control 100%; hit rate 0.04% among 200,000;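 active = activation above the mean across all tested compounds plus 3 SD, cutoff set per campaign, cut at about 5.5% in these data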;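 also: 100% = MG132 at 30 µM as the positive control and 0% = DMSO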
HSF-1 act – increases HSF-1 driven luciferase reporter signal; NIH3T3-HGL HSF-1 luciferase reporter, MG132, 8 h; 100% = twice DMSO control signal; activation, % at 9 µM; hit rate 1.7% among 300,000;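 active = mean replicate activation of at least 50% with a set share of replicates each reaching 50%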;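 also: 0% = median of the neutral control wells and 100% = twice that signal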
TNF necrop inh – TNF-alpha cell death inhibition in Jurkat FADD-/- cells. Jurkat FADD-/- TNF necroptosis rescue, ATP luminescence, 24 h; 0 = TNF only, 100 = no-TNF cells. activation (protection from cell death), % at 10 µM. hit rate 0.068% among 220,000. AID 463075;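 active = activation, meaning protection from cell death, of at least 50% relative to plate controls; inactive = activation below 50%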;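 also: necroptosis triggered by 40 ng/mL TNF-alpha added together with compound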
Active calls of the source: *; . = no result given.

SMILES	zVAD death inh	Hsp70 activator	HSF-1 act	TNF necrop inh
CN(Cc1cn(-c2ccccc2)nc1-c1ccc(Cl)cc1)C(=O)CCC(=O)O	1	0	-2	2
CSc1nc(NCCOCCO)c2sc3nc(-c4ccco4)c4c(c3c2n1)CCC4	7	0	0	-4
CCOc1ccccc1NC(=S)NCc1ccco1	-1	1	52*	-8
CC(=O)c1cccc(NC(=O)COC(=O)c2n[nH]c3ccccc23)c1	3	0	-3	0
COc1ccc(CCNc2oc(Cc3cccc4ccccc34)nc2C#N)cc1OC	-1	0	29	-5
Cn1c(CCN2CCN(c3ccccc3)CC2)nc2cc(NC(=O)c3ccco3)ccc21	0	0	128*	-1
Cc1nc(Sc2ccc(Br)cc2)c(C#N)c(C)c1[N+](=O)[O-]	1	.	128*	0
CN(C)S(=O)(=O)c1cccc(CNCC2COc3ccccc3O2)c1 (centres undefined)	.	.	13	.
CN(C)C(CNC(=O)CCC(=O)c1ccc(Br)cc1)c1ccccc1 (centres undefined)	.	.	63*	.
Clc1ccc(OCCn2c(-c3ccco3)nc3ccccc32)cc1	-1	0	137*	0
O=C(CSc1ncnc2sc3c(c12)CCC3)Nc1ccccc1C(=O)O	-1	.	-7	2
CCOc1ccc(NC(=O)CN(C)C(=O)c2cccnc2Sc2ccc(C)c(C)c2)cc1OCC	.	.	10	.
CC12COC3(C(=O)Nc4ccc5ccccc5c4)CC1CCC32C (centres undefined)	18	0	62*	1
Clc1ccc(CNCc2cccs2)cc1Cl	0	0	30	1
COc1ccc2c(c1)O[C@H](c1ccc3c(c1)OCO3)[C@@H](O)C2=O	79*	0	18	2
CSc1nccc(N/N=C/c2ccccc2)n1	.	.	72*	.
Cc1cc(C)c2sc(NC(=O)C3=COCCO3)nc2c1	.	.	54*	.
Cc1cc(C)c(C#N)c(SCc2nc3ccccc3[nH]2)n1	1	0	60*	5
[O-]/[N+](=C/c1ccco1)c1ccccc1	.	.	2	.
COc1cc(/C=N/N2C(=O)c3ccccc3NC2(C)c2cccc([N+](=O)[O-])c2)cc(Br)c1O (centres undefined)	0	0	56*	-4
COCCNC(=O)C(c1ccncc1)N(C(=O)c1sc(C)nc1C)c1cccc(C)c1 (centres undefined)	3	0	75*	-1
Cc1sc2nc(C3CC3)nc(SCC(=O)N3CCc4ccccc4C3)c2c1C	0	0	68*	-9
CCOc1ccc(-n2c(=O)c3c4c(sc3n(CC(=O)NCCCOC)c2=O)CCCCC4)cc1	2	0	-9	0
COC(=O)c1cnc(N2CCCN(S(=O)(=O)c3ccc(C(F)(F)F)cc3)CC2)nc1C(F)(F)F	0	.	53*	0
COc1ccc(C(=O)/C=C/C(=O)N(CC(=O)NC2CCCCC2)Cc2ccccc2)c(O)c1	20	0	170*	-15
SMILES	zVAD death inh	Hsp70 activator	HSF-1 act	TNF necrop inh
Cn1c(/C=C/c2ccc(Br)cc2)nc2ccccc2c1=O	.	.	61*	.
Cc1c(Cl)ccc2c1NC(=O)C21NC(CCC(N)=O)[C@H]2C(=O)N(c3ccc(Cl)cc3)C(=O)[C@H]21 (some centres undefined)	1	0	56*	-1
O=C(COc1cc(Cl)c(Cl)cc1Cl)Nc1ccncc1	0	0	21	-2
CC(C)c1ccc(Nc2nnns2)cc1	0	.	-5	2
Cc1cccc2sc(N(CCN(C)C)C(=O)/C=C/c3cccs3)nc12	2	0	78*	8
Cc1ccc(C(=O)Cn2nc(C(=O)O)c3ccccc3c2=O)cc1C	1	.	64*	1
O=C(CNc1n[nH]c(=O)[nH]c1=O)N/N=C/C=C/c1ccccc1	0	.	7	1
O=C(O)COC(=O)C1C(c2ccccc2)C(C(=O)O)C1c1ccccc1 (centres undefined)	5	0	-10	0
Cc1ccc(C(C(=O)NC2CCCC2)N2CCc3ccccc32)cc1 (centres undefined)	0	0	58*	0
Cc1csc(NC(=O)Cc2coc3cc(C)c(C(C)C)cc23)n1	-1	0	28	0
c1ccc(OCc2nc(-c3cccs3)no2)cc1	0	0	59*	6
CC(/C=C1\SC(=S)N(CCC(=O)Nc2cccc(C(=O)O)c2)C1=O)=C\c1ccccc1	.	.	3	.
Cc1cc(C)n(-c2ccc(C(=O)OCC(=O)c3ccc(Br)s3)cc2)n1	0	-1	-25	-3
CCc1nc2c(oc3ccccc32)c(=O)[nH]1	1	0	22	-1
COc1ccc(OC)c(CCNC(=O)CCc2nnc3ccc(N4CCOCC4)nn23)c1	.	.	-7	.
COc1ccc2ccccc2c1/C=N/NC(=O)c1sc(N)c(C#N)c1C	1	0	-38	3
Cc1ccc2[nH]c(=O)c(CNS(=O)(=O)c3ccccc3)c(-c3ccccc3)c2c1	0	0	12	1
CN1CCN(C(=S)c2ccc(-c3cccc(Cl)c3Cl)o2)CC1	4	0	68*	1
Cc1sc(NC(=O)CSc2nnc(-c3ccccc3)o2)c(C#N)c1C	0	0	43	0
COc1ccc(-c2c(C)c3cc(O)ccc3oc2=O)cc1OC	.	.	67*	.
O=C(c1cccn(Cc2ccc(Cl)c(Cl)c2)c1=O)N1CCOCC1	0	0	8	-2
Clc1ncnc2scc(C3COc4ccccc4O3)c12 (centres undefined)	0	0	58*	-14
CCOC(=O)C1=C(C)NC2=C(C(=O)CC(c3ccc(OC)c(OC)c3)C2)C1c1ccc(C)o1 (centres undefined)	0	0	.	-5
Nc1cccc2c1C(=O)N(C(=O)/C=C/c1cccc(F)c1)C2=O	2	0	22	-4
c1ccc2[nH]c(NCc3ccc4c(c3)OCO4)nc2c1	0	0	55*	-1
SMILES	zVAD death inh	Hsp70 activator	HSF-1 act	TNF necrop inh
CN(C(=O)COC(=O)c1ccc(Cl)cc1N)C1CCCCC1	1	0	59*	1
O=C1c2cccc3c([N+](=O)[O-])ccc(c23)C(=O)N1c1ccccn1	41	0	-68	-26
O=C1Nc2ccccc2C1(O)C/C(=N/O)c1ccccc1 (centres undefined)	2	0	23	0
Cn1c(=O)cc(OCC(=O)NCc2cccs2)c2ccccc21	4	0	17	0
Cc1ccc(Cl)cc1NC(=O)C[n+]1ccc(Cc2ccc([N+](=O)[O-])cc2)cc1	-2	0	65*	-1
Cc1cc(C)c(C(=O)OCC(=O)Nc2cccc(S(=O)(=O)N3CCCCC3)c2)c(C)c1	.	.	-10	.
Brc1ccc(-c2nnc(-c3ccccc3)c(N3CCSCC3)n2)cc1	0	0	126*	1
c1ccc(CNc2nc3ccccc3[nH]2)cc1	-1	0	27	2
CCNC(=S)N1CCN(S(=O)(=O)c2cccc(C(F)(F)F)c2)CC1	1	0	72*	2
C=CCn1c(SCC(=O)NCCCC)nc2scc(-c3ccco3)c2c1=O	1	0	10	1
O=C(CCC(=O)N1CCN(c2ccc(O)cc2)CC1)c1cccs1	-1	.	-4	-14
C/C(CCc1ccccc1)=N/NC(=O)C(=O)NC(C)c1ccccc1 (centres undefined)	6	0	-7	1
CCN1C(=O)C(=O)N(CC(=O)N2CCN(c3ccccc3)CC2)C1=O	.	.	32	.
CN(C)C(CNC(=O)CCS(=O)(=O)c1ccccc1)c1ccccc1 (centres undefined)	.	.	-11	.
COC(=O)c1c(C)[nH]c(C(=O)/C=C/c2ccccc2)c1C	60	0	59*	2
